FMDV inh – High Throughput Screening for Foot and Mouth Disease Virus Antivirals; FMDV antiviral cell-based qHTS; actives 1.2% (n = 410,000); Potency, µM (top dose mostly 57.9 µM), without a hit: top-dose activity change, negative = inhibition, actives largely listed as inhibitors; calls by dose curve; tested in HEK293T cells; further: read-out not given here; nearly all actives have a fitted effect of over 45% in size
HCV inh – qHTS Assay for Inhibitors of Hepatitis C Virus (HCV). AID 651820, 2012. Potency, µM (series often up to 41.8 µM), for the others: top-dose activity change, negative = inhibition, hits mostly inhibitors. Huh7.5.1 HCVcc-Cre infection, luciferase reporter, 44 h. actives 3.4% (n = 340,000)
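Luciferase read-out (15 sec integration) after a 15 min room-temperature substrate step quantifies HCVcc-Cre infection. Cells, 1,000 per well, had compound added 4 h post-plating, then virus at ~0.5 moi, and were cultured 44 h.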
Sm TGR block – qHTS Assay for the Inhibitors of Schistosoma Mansoni Peroxiredoxins. actives 3% (n = 360,000). Potency, µM (series often up to 114 µM), without a hit: at the highest dose activity change, negative = inhibition, usual class: inhibitors. purified TGR, DTNB reduction, TNB absorbance 405 nm. Schistosoma mansoni thioredoxin glutathione reductase (TGR), Q962Y6; further: nearly all actives have a fitted effect of over 60% in size
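Kinetic colorimetric format: TGR-catalysed, NADPH-driven DTNB reduction monitored via TNB absorbance. Enzyme dispensed at 20 nM; compound exposure 15 min at room temperature before reaction start.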
RE007 growth inh – qHTS Assay for Inhibitors of the HIV-1 protein Vpr. actives 0.21% (n = 360,000). Potency, µM (doses to about 92.2 µM), for the others: top-dose activity change, negative = less growth, most hits filed as inhibitors. AID 651644, 2012. S. pombe RE007 Vpr strain, BacTiter-Glo ATP luminescence, 24 h; active means well fitted falling curve with a large enough effect; inconclusive means small, poorly fitted or top-dose-only effect; inactive means no such curve, though single readings can be large or run the other way; further: nearly all actives have a fitted effect of over 50% in size
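Fission yeast RE007 carrying one integrated HIV-1 vpr copy, seeded at OD 0.01 in PMG+AL medium with 23 nL pinned compound. Grown 24 h at 30 degrees; viability read by BacTiter-Glo luminescence after 5 min.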
MARV entry inh – qHTS for inhibitors of binding or entry into cells for Marburg Virus; Marburg virus pseudotyped entry inhibition, cell reporter; Potency, µM (series often up to 37.8 µM), for the others: top-dose activity change, negative = inhibition, hits mostly inhibitors; actives 1.8% (n = 300,000); AID 540276, 2011; calls by dose curve; tested in HEK293 cells
LASV entry inh – qHTS for Inhibitors of binding or entry into cells for Lassa Virus. Lassa virus pseudotype entry inhibition, cell reporter. Potency, µM (titrated, usually from 37.9 µM), without a hit: at the highest dose activity change, negative = inhibition, actives largely listed as inhibitors. actives 1.2% (n = 300,000). AID 540256, 2011; calls by dose curve; tested in HEK293 cells; further: nearly all actives have a fitted effect of over 50% in size
Active calls of the source: *; ? = inconclusive; / = not tested or not shown; [ ] = remark or other dose. The list is not random: actives were taken first. Their share in the collection is about 7.2%. Unless noted, the call rests on the fitted dose curve; in most records, active means well fitted curve in the direction sought with a large enough effect; inconclusive means small, poorly fitted or top-dose-only effect, or another doubt; inactive means no such curve, though single readings can be large; an effect the other way counts as inactive or inconclusive. On the % scale 0 is the no-effect control and ±100 the full control effect; potency means the concentration at half of the fitted maximal effect.

SMILES	FMDV inh	HCV inh	Sm TGR block	RE007 growth inh	MARV entry inh	LASV entry inh
O=C(CSc1nc2c([nH]c3ccccc32)c(=O)n1-c1ccc(F)cc1)NC1CCCCC1	-26%	/	-1%	/	/	0%[46.1 µM]
C=C(CC)C(=O)c1ccc(OCC(=O)O)c(Cl)c1Cl	?	26%	35µM*	3%	?	-13%
O=C1C2C3C=CC(C3)C2C(=O)N1CNc1ccc(O)cc1 (stereo unspecified)	/	/	45µM*	/	/	/
COc1cc(C=c2c3ccccc3n3c2cc(-c2ccccc2)[n+]3C)cc(OC)c1OC	?	?	/	?	?	14µM*
Ic1ccccc1CN[C@@H]1C2CCN(CC2)[C@@H]1C(c1ccccc1)c1ccccc1	?	?	-9%	-4%[18.4 µM]	/	/
Cc1ccc(S(=O)(=O)CCC(=O)NCc2ccco2)cc1	2%	6%	40µM*	-7%	?	?
COc1cc(/C=N/NC(=O)CCN2CCN(C(c3ccccc3)c3ccccc3)CC2)ccc1O	-17%	4.5µM*	-10%	-3%	?	-21%[46.1 µM]
Cc1cc2c(cc(C(=O)OCC(=O)NCc3ccco3)n2C)s1	19%	-10%	-15%	4%	-27%	?
COc1cc2c(cc1OC)C1CC(=O)C(CC(C)C)CN1CC2 (stereo unspecified)	-27%	/	0%	8%	?	?
COc1ccc(NC(=O)COC(=O)c2c3c(nc4ccccc24)CCCC3)cc1	22µM*	?	-2%	13%	?	?
CCOC(=O)N1CCN(C(=O)CN(c2ccc(C)cc2C)S(=O)(=O)c2ccccc2)CC1	4%	/	6%	/	-14%[46.1 µM]	?
Cc1sc(NC(=O)c2ccc(Cl)s2)c(C(N)=O)c1C	53%	-7%	-14%	-22%	?	?
O=C(c1ccc(CS(=O)(=O)c2ccc(Br)cc2)o1)N1CCCC1	?	?	0%	12%	/	/
Cc1ccc(Cl)cc1N(CC(=O)Nc1cccc(N(C)S(C)(=O)=O)c1)S(C)(=O)=O	5%	-7%	5%	5%	13%[46.1 µM]	6%
COc1cccc(Cn2c(=O)cnc3cnc(Oc4cccc(Cl)c4)nc32)c1	1%	/	/	/	/	/
O=C1CC(C(=O)Nc2cc(Cl)ccc2Cl)n2ncnc2N1 (stereo unspecified)	36%	5%	22µM*	-1%	-14%[46.1 µM]	17%[46.1 µM]
Cc1ccc(C(=O)Nc2cnn(-c3ccc(C(=O)NCc4nc(-c5ccccc5)n[nH]4)cc3)c2)c(C)c1	-18%	/	/	/	/	/
COc1cccc(CNC(=O)c2c(OC)cc(=O)n3c2CCN(C(=O)c2ccc(C)s2)CC3)c1	-7%	/	/	/	/	/
CC(=O)Nc1ccc(C(=O)COC(=O)CCS(=O)(=O)c2ccccc2)cc1	-2%	10%	-16%	26%	-14%	8%[46.1 µM]
OC[C@H]1O[C@H](n2cnc3c(N[C@H]4CCC[C@@H]4O)ncnc32)[C@H](O)[C@@H]1O	/	/	/	/	2%	9%
O=c1[nH]c2ccc(Br)cc2c(-c2ccccc2)c1CN1CCOCC1	-24%	15%	35µM*	5%	/	/
O=C(NNc1nc(=O)c2cccnc2s1)c1ccccc1O	46%	3.2µM*	-1%	-6%	11%[46.1 µM]	?
O=C1CC(N2CCN(c3ccc(F)cc3)CC2)C(=O)N1Cc1cccs1 (stereo unspecified)	-22%	-4%	?	-24%	12%	2%
NC(=O)C1(N2CCCCC2)CCN(C(=O)Nc2ccc(C(F)(F)F)cc2)CC1	0%	/	0%	/	15%[46.1 µM]	0%[46.1 µM]
CCOc1ccc(OCC)c(NC(=O)C2CCCN(S(=O)(=O)c3ccc4c(c3)oc(=O)n4C)C2)c1 (stereo unspecified)	-2%	/	-10%	/	13%[46.1 µM]	19%[46.1 µM]
SMILES	FMDV inh	HCV inh	Sm TGR block	RE007 growth inh	MARV entry inh	LASV entry inh
Cc1cc(C(=O)C(C)OC(=O)c2ccc(NC(=O)CC#N)cc2)c(C)n1-c1ccc(OC(F)F)cc1 (stereo unspecified)	0%	?	7%	9%	?	14µM*
CN(CCC1CCOCC1)C(=O)CC1C(=O)NCCN1Cc1ccccc1F (stereo unspecified)	-18%	15%	45µM*	-7%	-7%	26%
CC(=O)NCCNc1ncncc1-c1ccccc1CN(C)C	-9%	/	/	/	/	/
CC(=O)c1ccc(OCC(O)CN(C)CCOc2ccc(Br)cc2)cc1 (stereo unspecified)	?	-27%	-16%	3%	8.9µM*	?
Cc1ccc(CCNS(=O)(=O)c2ccc3c(c2)CC(C)N3C(=O)C2CCC2)cc1 (stereo unspecified)	54%	/	-1%	/	/	?
COc1cccc(NC(=O)C(=O)NCCC2CCCCN2S(=O)(=O)c2ccccc2)c1 (stereo unspecified)	49%	4µM*	-11%	5%	-25%	?
CC(C)Cn1c(/C=C/c2ccco2)nc2ccccc21	-9%	-3%	7.9µM*	1%	-22%	2%
O=C1CC(N2CCN(c3ccccc3)CC2)C(=O)N1c1cccc(Cl)c1 (stereo unspecified)	5%	22%	?	-78%	/	/
CC(Sc1nnc(Cc2cccs2)n1C1CCCCC1)C(=O)NCc1ccco1 (stereo unspecified)	-25%	22%	50µM*	2%	?	-22%
CCOc1c(C=C(C#N)C#N)c2ccccc2n1CC	?	?	28µM*	-5%	1%	-13%
COC(=O)C1C2CC3c4[nH]c5cc(OC)ccc5c4CCN3CC2CC(OC(=O)CC(C)=O)C1OC (stereo unspecified)	1%	-11%	/	-24%	?	30%[46.1 µM]
COc1ccccc1C(=O)OCc1cc(=O)n2nc(C3CCCCC3)sc2n1	?	/	-1%	/	/	?
C/C(=N\Nc1ncnc2sc(C)c(C)c12)c1ccccn1	17%	?	2%	?	3.2µM*	?
Cc1ccc(-c2nc3ccc(Cl)cn3c2Nc2ccc3c(c2)OCCO3)o1	12%	/	28µM*	/	?	27%[46.1 µM]
O=C(c1ccc(Cl)cc1)c1ccccc1C(=O)N1CCOCC1	/	-2%	3%	-11%	4%	2%
CCN(CC)C(=O)C1CCCN(c2ncnc3c2cnn3-c2cccc(C)c2)C1 (stereo unspecified)	14µM*	?	?	-8%	?	-9%
CCc1ccc2[nH]cc(S(=O)(=O)c3ccc(C(C)C)cc3)c(=O)c2c1	6%	/	-5%	/	4%[46.1 µM]	2%[46.1 µM]
CCc1ccc(-n2c(Cc3ccccc3)nnc2SCc2nc(-c3cccs3)no2)cc1	0%	/	0%	/	?	?
COC(=O)N[C@@H](/C=C/c1ccccc1)[C@@H](C)[N+](=O)[O-]	/	/	/	/	2%[14.2 µM]	/

Source: PubChem
